# Many of the other results were omitted from the sample, so hits are more common in it than they were.
# ROS inducer – raises reactive oxygen species in U2OS cancer cells. U2OS ROS induction, H2DCF-DA fluorescence. ROS induction (% of piperlongumine), % at 10 µM. hit rate 2% among 46,000; in the data active = ROS induction above about 79%, passing the limit was not always enough;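 also: 0% = DMSO vehicle median and 100% = reference compound median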
# * = called active by the depositor.
SMILES,ROS inducer
Cc1onc(-c2ccccc2Cl)c1C(=O)N(Cc1nc(-c2ccccc2)no1)C1CCCCC1,10.7
C[C@H](CO)N1C[C@H](C)[C@@H](CN(C)Cc2ccc(Cl)c(Cl)c2)Oc2c(cccc2N(C)C)C1=O,20.7
O=CNc1nonc1NC(=O)c1ccccc1Cl,-9.3
C[C@@H]1CN([C@@H](C)CO)C(=O)Cc2cc(NS(=O)(=O)c3cn(C)cn3)ccc2O[C@@H]1CN(C)S(C)(=O)=O,108.9*
CC1=C(C(=O)OCc2ccccc2)C(c2cccc(O)c2)C2=C(CC(c3ccccc3)CC2=O)N1 (stereo unspecified),182.5*
C[C@H]1CN([C@@H](C)CO)C(=O)c2cc(NC(=O)CCC(F)(F)F)ccc2O[C@@H]1CN(C)Cc1ccc(-c2ccccc2)cc1,81.8*
COc1ccc(C(=O)Nc2ccc(Oc3ncnc4cc(Cl)ccc34)nc2)cc1,-14.8
COc1cc(/C=N/NC(=O)c2cccc(C(=O)NO)c2)cc(OC)c1OC,1.8
C[C@@H]1C[C@@H]2O[C@H]2/C=C/C=C\C(=O)Cc2c(Cl)c(O)cc(O)c2C(=O)O1,139.5*
C[C@@H]1CN([C@@H](C)CO)C(=O)c2cc(NC(=O)NC3CCCCC3)ccc2O[C@@H]1CN(C)S(=O)(=O)c1ccc(F)cc1,-1.8
COC(=O)C(NC(=O)Cc1c(C)nc2c(-c3ccccc3)c(C)nn2c1C)C(C)C (stereo unspecified),9.6
N#CC(OC1OC(COC2OCC(OC(=O)/C=C/c3ccc(OC4OC(CO)C(O)C(O)C4O)cc3)C(O)C2O)C(O)C(O)C1O)c1ccccc1 (stereo unspecified),-8.3
Cc1ccc(-c2nc3ccccc3o2)cc1NC(=O)COc1c(C)cc(Cl)cc1Cl,-5.9
COc1ccc(NC(=O)N(C)C[C@@H]2Oc3ccc(NC(=O)Cc4cn(C)c5ccccc45)cc3CC(=O)N([C@H](C)CO)C[C@@H]2C)cc1,0.5
CCn1c(SCC(=O)N2CCN(c3ccccc3)CC2)nnc1-c1cc2cc(Cl)ccc2o1,-12.2
C[C@@H]1CN([C@@H](C)CO)C(=O)c2cc(NC(=O)c3ccncc3)ccc2O[C@@H]1CN(C)Cc1ccccc1,-21.7
C[C@@H]1CN([C@H](C)CO)C(=O)c2cccc(NC(=O)CCCCCC(=O)Nc3ccccc3N)c2O[C@H]1CN(C)Cc1ccc(-c2ccccc2)cc1,125.7*
S=C(Nc1ccccc1)N1CCC(c2ccccc2)=N1,-4.2
CSc1nn(-c2ccccc2)cc1-c1nc(-c2ccccc2)cs1,2.7
S=C(Nc1ccccc1)N1CCN(c2ccc3nnc(-c4ccccc4)n3n2)CC1,239.6*
CC(C)NC(=O)N(C)C[C@@H]1Oc2ccc(NC(=O)Nc3ccc(C(F)(F)F)cc3)cc2CC(=O)N([C@H](C)CO)C[C@H]1C,6.8
C[C@H](CO)N1C[C@H](C)[C@@H](CN(C)Cc2ccc(Oc3ccccc3)cc2)Oc2c(NC(=O)C3CC3)cccc2C1=O,84.4*
C[C@H](CO)N1C[C@H](C)[C@H](CN(C)Cc2ccc(Cl)c(Cl)c2)Oc2ccc(NC(=O)Nc3ccc4c(c3)OCO4)cc2C1=O,8.5
C[C@@H]1CCCCO[C@@H](CN(C)S(=O)(=O)c2cccs2)[C@@H](C)CN([C@H](C)CO)C(=O)c2cc(NC(=O)Nc3ccc(C(F)(F)F)cc3)ccc2O1,27.5
C[C@H](CO)N1C[C@H](C)[C@@H](CN(C)Cc2ccc(-c3ccccc3)cc2)Oc2c(NC(=O)C3CCOCC3)cccc2C1=O,26.4
SMILES,ROS inducer
Cc1ccc(S(=O)(=O)Nc2ccc3c(c2)CC(=O)N([C@@H](C)CO)C[C@@H](C)[C@@H](CN(C)S(=O)(=O)c2cccs2)O3)cc1,-0.1
Cc1cccc(-n2ncc3c(Nc4ccc(-c5ccccc5)cc4)ncnc32)c1,4.2
C[C@H]1CN([C@@H](C)CO)C(=O)CCCn2cc(nn2)CO[C@@H]1CN(C)Cc1ccc2c(c1)OCO2,5.5
C[C@H](CO)N1C[C@H](C)[C@H](CN(C)Cc2ccc(-c3ccccc3)cc2)Oc2ccc(NC(=O)CCC(F)(F)F)cc2C1=O,9.2
C[C@H]1CN([C@@H](C)CO)C(=O)Cc2cc(NC(=O)CCN3CCOCC3)ccc2O[C@@H]1CN(C)C(=O)Nc1cccc2ccccc12,-21.1
C[C@@H]1CN([C@H](C)CO)C(=O)c2cccc(NC(=O)CCCCCC(=O)Nc3ccccc3N)c2O[C@@H]1CN(C)Cc1ccc(C(F)(F)F)cc1,57.1
Cc1cc(NC(=O)C2CC(c3cccc(Br)c3)=NO2)n(-c2ccccc2)n1 (stereo unspecified),-1.6
CCOC(=O)c1c(C)oc2ccc(OCc3cccc([N+](=O)[O-])c3)cc12,3.3
Cc1ccc2nc(C)cc(NC3CCCCC3)c2c1,8.3
C[C@@H]1CN([C@H](C)CO)C(=O)c2cc(NC(=O)Cc3ccccc3)ccc2O[C@H]1CN(C)Cc1ccc(-c2ccccc2)cc1,100.2*
C[C@@H]1CCCCO[C@@H](CN(C)C(=O)Nc2cccc3ccccc23)[C@@H](C)CN([C@H](C)CO)C(=O)c2cc(NC(=O)Nc3ccccc3)ccc2O1,30.4
C[C@H]1CN([C@@H](C)CO)C(=O)Cc2cc(NS(=O)(=O)c3ccccc3)ccc2O[C@H]1CN(C)Cc1ccncc1,15.8
Cc1ccc(C)c(NC(=O)CN(c2ccc(C)c(Cl)c2)S(C)(=O)=O)c1,1.9
